CYP2C9 inhib – human CYP2C9 inhibition. AID 777. 96,000 compounds, 20% hits. inhibition, % at 5 µM. CYP2C9 Supersomes, luciferin-H conversion, luminescence;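 active = blocking of liver enzyme CYP2C9 beyond about 50% at 5 µM, limit read from the data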
sEH act – activators of human soluble epoxide hydrolase | P34913 | purified human sEH enzymatic activity, activator screen | activation, % at 2 µM | 91,000 compounds, 0.04% hits | AID 717; in the data active = activation above about 37%
sEH inhibitor – soluble epoxide hydrolase (human) inhibition. 91,000 compounds, 0.34% hits. P34913. recombinant human sEH enzymatic activity assay. AID 707. inhibition, % at 2 µM; in the data active = inhibition above about 80%
CYP2C19 inhib – blocks human cytochrome P450 2C19 | P33261 | CYP2C19 Supersomes, luciferin-H EGE luminescence, 30 min | inhibition, % at 5 µM | 96,000 compounds, 21% hits | AID 778;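 active = CYP2C19 inhibition above a set limit at 5 µM in the primary screen, cut at about 50% in these data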
Target sequence (P33261 whole entry, looked up): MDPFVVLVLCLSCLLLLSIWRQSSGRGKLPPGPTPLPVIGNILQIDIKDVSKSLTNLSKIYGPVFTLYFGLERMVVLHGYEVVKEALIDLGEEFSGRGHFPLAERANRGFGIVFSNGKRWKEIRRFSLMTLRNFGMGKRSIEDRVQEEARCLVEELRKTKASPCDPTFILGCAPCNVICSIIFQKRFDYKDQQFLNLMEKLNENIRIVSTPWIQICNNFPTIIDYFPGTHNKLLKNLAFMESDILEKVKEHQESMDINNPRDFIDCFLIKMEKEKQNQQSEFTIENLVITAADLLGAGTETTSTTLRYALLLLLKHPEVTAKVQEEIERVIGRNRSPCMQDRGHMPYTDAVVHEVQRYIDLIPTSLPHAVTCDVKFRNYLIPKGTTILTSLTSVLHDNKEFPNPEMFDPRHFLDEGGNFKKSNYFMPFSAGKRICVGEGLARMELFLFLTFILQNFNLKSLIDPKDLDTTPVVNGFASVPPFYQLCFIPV
CYP2C19 act – increases human CYP2C19 enzyme activity; AID 1025; 96,000 tested, under 10 active; P33261; activation factor at 5 µM; recombinant CYP2C19, luciferin-H EGE luminescence; stronger effect = higher value; 0 = fully inhibited enzyme, 1 = untreated enzyme;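 active = activation factor of at least 2 at 5 µM in the primary screen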
CYP2C9 activ – increases human cytochrome P450 2C9 activity. P11712. recombinant CYP2C9, luciferin-H conversion, luminescence; stronger effect = higher value; factor 1 = untreated enzyme, 0 = blocked. activation factor at 5 µM. 96,000 compounds, 1.4% hits. AID 1024;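 active = activation factor of 2 or more for CYP2C9 at a 5 µM dose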
A number is an active result; - = inactive; . = not tested or not shown. Rows were chosen to be rich in hits. Some 27% of all compounds tested hit in one or more screens of this group.

SMILES	CYP2C9 inhib	sEH act	sEH inhibitor	CYP2C19 inhib	CYP2C19 act	CYP2C9 activ
CCCCCCC1/C(=N/O)CCC1C(=O)OC (stereo unspecified)	-	-	-	66	-	-
CCCCCCC(=O)N1CCC(c2nc3c(nnn3Cc3ccccc3Cl)c(=O)[nH]2)CC1	93	.	.	-	-	-
Cc1ccccc1OCC(=O)N/N=C/c1ccc(Sc2nc3ccccc3s2)o1	83	-	-	74	-	-
CCn1c(=O)c(C(=O)Nc2nc3ccccc3[nH]2)c(O)c2ccccc21	-	-	-	-	-	-
Cc1c(NC(=O)Cn2cnc3c(=O)n(C)c(=O)n(C)c32)cccc1-c1nc2ccccc2o1	.	-	-	.	.	.
CC(=O)N(CCCCN1C(=O)c2ccccc2C1=O)c1ccc(C)cc1	-	-	-	-	-	-
COc1cc(/C=C(/C#N)c2nc3ccccc3[nH]2)ccc1OCC(=O)Nc1ccccc1C(C)C	60	-	-	-	-	-
O=C(NC1CCN(Cc2ccccc2)CC1)C12CC3CC(CC(C3)C1)C2	.	-	-	.	.	.
COc1ccc(CN2C(=O)c3cccnc3C2Nc2cc(Cl)ccc2OC)cc1 (stereo unspecified)	-	.	.	63	-	-
Cc1ccnc(NC(=O)CCC(=O)N(CC(=O)NC2CCCCC2)c2ccc3c(c2)OCO3)c1	75	.	.	-	-	-
CCOC(=O)N1CCN(S(=O)(=O)c2ccc(C(=O)Nc3sc4c(c3C#N)CCC4)cc2)CC1	74.7	-	-	-	-	-
C/C(Nc1cccc(F)c1)=C(/C#N)C(N)=O	68	-	-	-	-	-
O=c1n(-c2ccccc2)c(=O)n(Cc2ccccn2)n1Cc1ccccn1	-	-	-	-	-	-
CCOC(=O)C(NC=O)(NC(C)(C)C)C(=O)OCC	-	-	-	-	-	-
CCCCOC(=O)C1C2C=CC3(CN(CCc4ccccc4)C(=O)C13)O2 (stereo unspecified)	.	-	-	.	.	.
CCN(CC)S(=O)(=O)c1ccc2nc(NC(=O)c3cccs3)sc2c1	62	-	-	-	-	-
Cc1cnc(SCCc2ccncc2)nc1C	-	.	.	75.8	-	-
Cc1c(/C=N\NC(=O)c2csc3ccccc23)cnn1C	-	-	-	-	-	-
COc1ccccc1N1CCN(C(=O)CSc2ccc3c(C)cc(C)nc3n2)CC1	.	-	-	.	.	.
Cc1cc(NC(=O)CSc2ccc3ccccc3c2)no1	79.0	-	-	50.5	-	-
CN(C)c1nc2n(c(=S)n1)CCS2	-	-	-	-	-	-
O=C(CCCC(=O)N(CC(=O)NC1CCCCC1)Cc1ccccc1)Nc1ccccn1	-	-	-	-	-	-
COc1cccc(NC(=O)CCN2C(=O)c3ccccc3S2(=O)=O)c1	-	-	-	-	-	-
COc1ccc(OC)c(CCNC(=O)CS(=O)(=O)Cc2nc(-c3ccc(C)cc3)oc2C)c1	66.0	-	-	53.7	-	-
CCOc1ccccc1OCCOc1ccc(F)cc1	-	-	-	57	-	-
SMILES	CYP2C9 inhib	sEH act	sEH inhibitor	CYP2C19 inhib	CYP2C19 act	CYP2C9 activ
Cc1cc(C(C)(C)C)ccc1OCCn1ccnc1	94	-	-	98	-	-
COC(=O)[C@H](Cc1ccccc1)NC(=O)NCCC1=CCCCC1	62	-	-	69	-	-
CCCOc1cccc(OCCSc2nc(C)cc(=O)[nH]2)c1	51	-	-	-	-	-
c1cncc(Nc2nc(-c3ccncc3)cs2)c1	52.5	.	.	50.6	-	-
Cn1c(N)c(C(=O)COC(=O)C2(c3ccc(Cl)cc3)CCCC2)c(=O)n(C)c1=O	-	-	-	58	-	-
CCCC(=O)N(Cc1cc2cccc(C)c2[nH]c1=O)c1ccccc1OC	-	-	-	-	-	-
CCN1CCN(C(c2cccs2)C(C)NS(=O)(=O)c2ccc(Br)cc2)CC1 (stereo unspecified)	-	.	.	95.4	-	-
Cc1ccccc1CS(=O)(=O)c1cnc2ccccc2n1	-	-	-	93	-	2.3
Clc1ccc(Cn2nnc(-c3ccccc3)n2)cc1	.	-	-	.	.	.
CCOC(=O)c1nnn(-c2nonc2-n2cccc2)c1CCl	68	-	-	-	-	-
S=c1[nH]nc(C2CCCCC2)n1/N=C/c1ccc(Br)s1	-	-	-	-	-	-
CN1C(=O)CC(N2CCN(CC(=O)N3CCCC3)CC2)C1=O (stereo unspecified)	-	-	-	-	-	-
CC(C)Cc1nc(N2CCN(C(=O)Cc3ccccc3)CC2)c(C#N)c2c1COC(C)(C)C2	-	.	.	-	-	-
COCCCNC(=O)c1cc(C(=O)c2c(-c3c(Cl)cccc3Cl)noc2C)c[nH]1	-	-	-	-	-	-
COc1cc(/C=N/NC(=O)C2c3ccccc3Oc3ccccc32)ccc1O	52.7	-	-	-	-	-
C=CCNC(=O)C1CCN(S(=O)(=O)CC)CC1	-	-	-	-	-	-
O=C(O)CCCC(=O)Nc1c(F)c(F)c(F)c(F)c1F	-	.	.	-	-	-
COC(=O)c1c(C)noc1-c1cc(C)on1	-	-	-	-	-	-
COc1ccc(COCC(O)CN2CC(C)OC(C)C2)cc1OC (stereo unspecified)	-	-	-	-	-	-
Cc1ccc2nc(NC(=O)CCNS(=O)(=O)c3cccs3)sc2c1	-	.	.	-	-	-
NC(=O)CSc1ncnc2c1cnn2Cc1ccccc1	-	-	-	-	-	-
CCn1c(SCC(=O)NC2CCCCC2)nc2c(c1=O)SC(C)C2 (stereo unspecified)	-	-	-	-	-	-
N#CCc1ccc(C(=O)c2ccccc2)s1	-	-	-	70	-	-
Cc1cc([N+](=O)[O-])nn1CC(=O)N1CCc2ccccc2C1	-	-	-	-	-	-
Cc1ccc(/C(COc2ccccc2O)=N\O)cc1	-	-	-	76	-	-
SMILES	CYP2C9 inhib	sEH act	sEH inhibitor	CYP2C19 inhib	CYP2C19 act	CYP2C9 activ
CCc1cc(=O)oc2cc(OCC(=O)N3CCc4ccccc43)ccc12	-	.	.	-	-	-
CN=Cc1c(NC)nc2c(C)cccn2c1=O	-	-	-	-	-	-
CCOc1cc(N2CCOCC2)c(OCC)cc1NS(=O)(=O)c1ccc(Cl)s1	60.2	-	-	93.1	-	-
Cn1nnc2sc3c(c2c1=O)CCCC3	-	-	-	-	-	-
O=C(Cc1cscn1)c1ccc(O)cc1O	-	.	.	-	-	-
C=CCc1c(C)nc(SC)nc1Nc1ccc(C(C)=O)cc1	97.2	-	-	94.5	-	-

High-throughput results (PubChem BioAssay)
